In PubChem BioAssay AID1159580 (chemical genetic matrix, 2015):
Screen size: about 5,500 compounds; about 2,000 (36%) were called active. Roughly 18% stayed inconclusive and do not appear here. No stated cut-off is given here; in the data, active means normalized growth mostly below about 0.91 (no sharp cut-off); inconclusive means no clear call, values can overlap the other calls; inactive means mostly above about 0.92. This is one part of the list.

Assay: chemical genetic growth profiling, strain panel (AID 1159580);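 further: tested at 20 µM; growth read once vehicle control cultures reached saturation at 30 °C; 1 = growth at the plate median or of vehicle wells; lower values mean less growth of the strain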
Settings: S. cerevisiae deletion strains, growth OD

Measured: normalized growth

FC(F)(F)COCC(F)(F)F
inactive: locus YAL021C, strain ccr4, active compounds read low 1.02 | locus YAL026C, strain drs2, active compounds read low 1.04 | locus YAL030W, strain snc1, active compounds read low 0.993 | locus YBL061C, strain skt5, active compounds read low 1.03 | locus YBR009C, strain hhf1, active compounds read low 0.998 | locus YBR023C, strain chs3, active compounds read low 1.03 | locus YBR171W, strain sec66, active compounds read low 1.01 | locus YBR231C, strain swc5, active compounds read low 1.02 | locus YBR279W, strain paf1, active compounds read low 1.02 | locus YCL011C, strain gbp2, active compounds read low 1.02 | locus YCL016C, strain dcc1, active compounds read low 1.03 | locus YCL069W, strain vba3, active compounds read low 1.03 | locus YCR088W, strain abp1, active compounds read low 1.01 | locus YDL005C, strain med2, active compounds read low 1.01 | locus YDL040C, strain nat1, active compounds read low 1.02 | locus YDR001C, strain nth1, active compounds read low 1.01 | locus YDR069C, strain doa4, active compounds read low 1.02 | locus YDR137W, strain rgp1, active compounds read low 1.03 | locus YDR159W, strain sac3, active compounds read low 0.963 | locus YDR195W, strain ref2 0.996 | locus YDR297W, strain sur2, active compounds read low 1.01 | locus YDR334W, strain swr1, active compounds read low 1.01 | locus YDR335W, strain msn5, active compounds read low 1.03 | locus YDR392W, strain spt3, active compounds read low 0.971 | locus YEL003W, strain gim4, active compounds read low 0.992 | locus YEL037C, strain rad23, active compounds read low 1.01 | locus YEL061C, strain CIN8 (second series), active compounds read low 1 | locus YER015W, strain faa2, active compounds read low 1.02 | locus YER016W, strain bim1, active compounds read low 1.03 | locus YER111C, strain swi4, active compounds read low 1.01 | locus YER155C, strain BEM2 (second series), active compounds read low 0.986 | locus YFR010W, strain ubp6, active compounds read low 0.999 | locus YGL167C, strain pmr1, active compounds read low 1.02 | locus YGL173C, strain kem1, active compounds read low 1 | locus YGL227W, strain vid30, active compounds read low 1.02 | locus YGL240W, strain doc1, active compounds read low 0.996 | locus YGL253W, strain hxk2, active compounds read low 1.03 | locus YHR013C, strain ard1, active compounds read low 1.02 | locus YHR027C, strain rpn1, active compounds read low 1.02 | locus YHR030C, strain SLT2, active compounds read low 0.998 | locus YHR079C, strain IRE1, active compounds read low 0.96 | locus YHR142W, strain chs7, active compounds read low 1.03 | locus YJL092W, strain hpr5, active compounds read low 1.02 | locus YJL095W, strain BCK1 (second series), active compounds read low 1.03 | locus YJL095W, strain BCK1, active compounds read low 1 | locus YJL115W, strain asf1, active compounds read low 1.02 | locus YJL129C, strain trk1, active compounds read low 1.04 | locus YJL154C, strain vps35, active compounds read low 1.04 | locus YJL164C, strain tpk1, active compounds read low 1.02 | locus YJL166W, strain qcr8, active compounds read low 0.986 | locus YJL187C, strain SWE1, active compounds read low 1.02 | locus YJR066W, strain TOR1, active compounds read low 0.938 | locus YKL160W, strain elf1, active compounds read low 1.01 | locus YKR026C, strain gcn3, active compounds read low 1.01 | locus YKR091W, strain srl3, active compounds read low 1.01 | locus YLL001W, strain dnm1, active compounds read low 0.988 | locus YLL026W, active compounds read low 1 | locus YLL041C, strain sdh2, active compounds read low 1.02 | locus YLR027C, strain aat2, active compounds read low 1.02 | locus YLR113W, strain HOG1, active compounds read low 0.999 | locus YLR221C, strain rsa3, active compounds read low 0.996 | locus YLR258W, strain gsy2, active compounds read low 1.04 | locus YLR262C, strain YPT6 (second series), active compounds read low 0.992 | locus YLR320W, strain mms22, active compounds read low 0.968 | locus YLR342W, strain FKS1, active compounds read low 1.03 | locus YLR357W, strain rsc2, active compounds read low 1.01 | locus YLR370C, strain arc18, active compounds read low 1.03 | locus YLR384C, strain iki3, active compounds read low 1.02 | locus YML120C, strain ndi1, active compounds read low 1 | locus YMR058W, strain fet3, active compounds read low 1.04 | locus YMR125W, strain sto1, active compounds read low 1.04 | locus YMR129W, active compounds read low 1 | locus YMR205C, strain PFK2, active compounds read low 1 | locus YMR231W, strain pep5, active compounds read low 1.01 | locus YNL071W, strain lat1, active compounds read low 1.03 | locus YNL183C, strain NPR1, active compounds read low 0.948 | locus YNL209W, strain ssb2, active compounds read low 1.03 | locus YNL248C, strain rpa49, active compounds read low 1.04 | locus YNL322C, strain KRE1 (second series), active compounds read low 1.02 | locus YNR049C, strain mso1, active compounds read low 1.01 | locus YOR001W, strain rrp6, active compounds read low 0.986 | locus YOR070C, strain gyp1, active compounds read low 1.01 | locus YOR080W, strain dia2, active compounds read low 1.01 | locus YOR083W, strain WHI5, active compounds read low 0.981 | locus YOR106W, strain vam3, active compounds read low 1.04 | locus YOR231W, strain MKK1, active compounds read low 0.993 | locus YOR265W, strain rbl2, active compounds read low 1.01 | locus YOR270C, strain vph1, active compounds read low 1.07 | locus YOR290C, strain snf2, active compounds read low 1.03 | locus YPL051W, strain arl3, active compounds read low 1.03 | locus YPL078C, strain atp4, active compounds read low 1.03 | locus YPL106C, strain sse1, active compounds read low 0.983 | locus YPL240C, strain hsp82, active compounds read low 1 | locus YPL256C, strain CLN2, active compounds read low 0.948
